Sampled rows, rich in hits. Any-hit rate of the full collection: about 4.1%.
HIV Env fusion – inhibitors of HIV-1 Env-driven cell-cell fusion, primary screen, HeLa-JRFL effector, CEM21 target cells, luciferase; inhibition, % at 12.3 µM; actives 1.1% (n = 360,000); AID 651610, 2012;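 active = mean replicate inhibition score of at least 50 and every replicate individually at or above 50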;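 note: 0% = plate neutral controls and 100% = maraviroc near 300 nM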
Casp6 inh – human caspase-6 inhibitors, primary screen, biochemical, VEID-R110 fluorescence, single point, set 2; P55212; purified caspase-6, Z-VEID-R110 cleavage fluorescence; inhibition, % at 12.5 µM; actives 0.53% (n = 350,000); AID 686996, 2013;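 active = mean inhibition across replicates at least about 35%, with every replicate also reaching that limit, limit read from the data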;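 note: 0% = median of neutral control wells and 100% = no fluorescence left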
CFTR F508del cor – F508del CFTR correction, initial screen, CFBE line, single point; AID 720511, 2013; CFBE cells, YFP halide quenching; stimulated with forskolin plus potentiator P3; % fluorescence drop versus neutral controls; activity (quench increase), % at 7.58 µM; actives 0.36% (n = 350,000);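 active = mean added fluorescence quench of at least 8% versus neutral control, with both replicates also reaching 8%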;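 note: cells transiently co-express mutant CFTR-F508del with the halide-sensitive YFP; corrector assay measuring rescue of mutant channel to the surface after 24 h compound exposure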
NSD2 HMT inh – NSD2 histone methyltransferase inhibitors, primary screen, biochemical, AlphaScreen, single concentration, set 2; NSD2 peptide methylation, 120 min; Histone-lysine N-methyltransferase NSD2 (Homo sapiens), O96028; actives 0.54% (n = 310,000); inhibition, % at 12.5 µM; in the data active = inhibition above about 50%
PglD DTNB – C. jejuni PglD acetyltransferase inhibitors, primary screen, biochemical, DTNB colorimetric, single point. UDP-N-acetylbacillosamine N-acetyltransferase PglD (Campylobacter jejuni). inhibition, % at 12.5 µM. actives 0.098% (n = 360,000). purified PglD enzyme, DTNB colorimetric CoA detection. AID 602405, 2012; in the data active = inhibition above about 16%, passing the limit was not always enough
ALR H2O2 inh – inhibitors of human ALR sulfhydryl oxidase, primary screen, biochemical, H2O2 detection, HRP-luminol luminescence, single point. FAD-linked sulfhydryl oxidase ALR (Homo sapiens), P55789. actives 3.8% (n = 290,000). AID 485317, 2010. purified ALR, DTT oxidation. inhibition, % (no concentration beside the values);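 active = mean replicate inhibition above about 79%, with every replicate also reaching it, limit read from the data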
Starred values were filed as active, the others as inactive; [ ] = remark or other dose.

What do the screens show for `C[C@H]1CN([C@@H](C)CO)S(=O)(=O)c2ccc(-c3ccncc3)cc2O[C@H]1CN(C)C(=O)C1CCCCC1`?
HIV Env fusion: -8.3[16.7 µM]; CFTR F508del cor: 2.2

How did COc1cc(/C=N/n2c(C3CCCCC3)n[nH]c2=S)cc(OC)c1O do in these assays?
HIV Env fusion: 11.1; Casp6 inh: -1.1; CFTR F508del cor: 7.4; NSD2 HMT inh: 6.1; PglD DTNB: 2.5; ALR H2O2 inh: 99.1*

How did Cc1nc2sccn2c(=O)c1S(=O)(=O)Nc1ccc(N2CCN(C)CC2)cc1 do in these assays?
HIV Env fusion: 1.8; Casp6 inh: -3.1; CFTR F508del cor: -2.0; PglD DTNB: -3.1; ALR H2O2 inh: 97.0*

How did O=C(Nc1ccc2c(c1)[C@@H]1C[C@@H](CC(=O)N3CCOCC3)O[C@@H](CO)[C@@H]1O2)C1CCC1 do in these assays?
HIV Env fusion: 1.3[16.7 µM]; CFTR F508del cor: 1.2; PglD DTNB: 9.7

How did O=C(O)c1ccc(O)c(O)c1 do in these assays?
Casp6 inh: 6.6; CFTR F508del cor: -5.0; PglD DTNB: 1.7; ALR H2O2 inh: 98.0*

How did C[C@@H]1CN([C@H](C)CO)C(=O)c2cc(NS(=O)(=O)c3ccc(Cl)cc3)ccc2O[C@@H](C)CCCCO[C@@H]1CN(C)Cc1ccccc1 do in these assays?
HIV Env fusion: 65.2*[16.7 µM]; Casp6 inh: -0.6; CFTR F508del cor: 2.6; PglD DTNB: -0.2

How did Cc1occc1-c1n[nH]c(=S)n1-c1ccccc1 do in these assays?
HIV Env fusion: -5.3; Casp6 inh: 0.9; NSD2 HMT inh: -0.9; PglD DTNB: 2.1; ALR H2O2 inh: 94.3*

What do the screens show for `Cc1ccc(COC[C@H](CC(C)C)N2CCN(C(=O)c3cccc(C(F)(F)F)c3)CCC2=O)cc1`?
HIV Env fusion: 2.5; Casp6 inh: 0.7; CFTR F508del cor: 0.6

What do the screens show for `COc1ccc(-c2csc(C3=C(O)CN(CCCN4CCCC4=O)C3=N)n2)cc1OC`?
HIV Env fusion: 11.3; Casp6 inh: 11.1; CFTR F508del cor: 2.2; NSD2 HMT inh: -0.1; PglD DTNB: -4.3; ALR H2O2 inh: 95.7*

How did O=C(CSC1=NC2(CCCCCC2)N=C1c1ccccc1)Nc1ccc2c(c1)OCCO2 do in these assays?
HIV Env fusion: 27.5; Casp6 inh: -3.7; CFTR F508del cor: -4.5; PglD DTNB: -0.2; ALR H2O2 inh: 98.1*

What do the screens show for `S=C1Nc2ccccc2CS1`?
HIV Env fusion: 6.7; CFTR F508del cor: -2.3; NSD2 HMT inh: 0.8; PglD DTNB: -2.9

What do the screens show for `O=c1cc(CN2CCN(Cc3ccccc3)CC2)c2ccc(O)c(O)c2o1`?
HIV Env fusion: -4.0; Casp6 inh: 18.6; CFTR F508del cor: 2.5; NSD2 HMT inh: 35.2; PglD DTNB: 1.2; ALR H2O2 inh: 99.5*

Results for CCS(=O)(=O)N1Cc2ccccc2CC1C(=O)Nc1nc(C)cs1 (configuration not stated) ?
HIV Env fusion: -37.3; Casp6 inh: 5.1; CFTR F508del cor: 1.1; NSD2 HMT inh: 0.6; ALR H2O2 inh: -12.9

What do the screens show for `CC(C)NC(=O)Nc1ccc2c(c1)C(=O)N([C@H](C)CO)C[C@@H](C)[C@H](CN(C)C(=O)Nc1ccc3c(c1)OCO3)OCCCC[C@@H](C)O2`?
HIV Env fusion: 9.7[16.7 µM]; Casp6 inh: -2.8; CFTR F508del cor: 2.0; PglD DTNB: -4.2

Results for C[C@H](CO)N1C[C@H](C)[C@@H](CN(C)Cc2ccc(C(=O)O)cc2)OCCCC[C@H](C)Oc2ccc(NC(=O)Nc3ccc4c(c3)OCO4)cc2C1=O ?
HIV Env fusion: -4.6[16.7 µM]; Casp6 inh: 1.4; CFTR F508del cor: 2.1; PglD DTNB: 4.3

What do the screens show for `CCOC(=O)c1c(C)[nH]c(C(=O)N/N=C\c2ccccc2O)c1C`?
Casp6 inh: -2.4; CFTR F508del cor: 21.5*; NSD2 HMT inh: 41.5; PglD DTNB: -2.4; ALR H2O2 inh: -29.6

Assay outcomes (PubChem BioAssay)
